Test results published in article PMC7819943, “Rice protein-binding microarrays: a tool to detect cis-acting elements near promoter regions in rice”.
The full ranking holds about 39,000 sequences; the median of “fluorescence intensity (a.u.)” is about 4,300, and the highest 2% start at about 39,000. Only a selection was taken, and the highest values are over-represented in it overall.

biological target: T1, OsSMF1 (Oryza sativa, UniProt Q6ZLB0 1-436); assay: protein-binding microarray (RPBM); PBS, 2% BSA, 51.3 ng/ul salmon testes DNA, 50 uM zinc acetate, 200 nM TF, 25 C, 1 h; high values mean tight binding; details: protein: recombinant; tags: N-terminal polyhistidine and DsRed monomer fusion (pET32a); chain copies: 2; label: CyDye5-dUTP incorporated in the synthesized complementary strand; 3' TTTTT single-stranded linker to array surface; dsDNA, one strand shown
T1 sequence: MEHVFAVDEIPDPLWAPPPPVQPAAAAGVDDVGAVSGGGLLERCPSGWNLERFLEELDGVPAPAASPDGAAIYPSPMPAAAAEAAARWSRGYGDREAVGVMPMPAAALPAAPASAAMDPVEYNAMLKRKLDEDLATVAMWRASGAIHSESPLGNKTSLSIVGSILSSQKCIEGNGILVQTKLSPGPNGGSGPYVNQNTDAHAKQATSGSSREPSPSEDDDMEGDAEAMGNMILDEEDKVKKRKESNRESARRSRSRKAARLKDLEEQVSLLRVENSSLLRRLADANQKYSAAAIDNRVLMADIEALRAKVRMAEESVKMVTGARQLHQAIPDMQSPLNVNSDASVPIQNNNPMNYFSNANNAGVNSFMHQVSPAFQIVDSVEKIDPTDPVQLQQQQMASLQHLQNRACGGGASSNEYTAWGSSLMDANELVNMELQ
In short: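 The binding signal for each feature is its fluorescence intensity in arbitrary units. An Axon 4000B scanner was used to read a custom Agilent array that had been made double-stranded with Cy5-dUTP primer extension, blocked with 2% BSA, incubated at 25 °C for 1 h with 200 nM protein in PBS, 2% BSA, salmon testes DNA and 50 µM zinc acetate, and washed. The protein was an N-terminal polyhistidine–DsRed transcription factor fusion from E. coli BL21-CodonPlus, purified on Ni–NTA.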

| Sequence | binding signal |
| --- | --- |
| AAAGTAGTTTTACACGTAAATCGGGCGCTGACGTTATCAGCGGAGTCACCTAGTGCAG | 5310 fluorescence intensity (a.u.) |
| TTATACATGCTCACGTGGCTATGTCATTGCCCTGGGTGGGCGGAGTCACCTAGTGCAG | 12000 fluorescence intensity (a.u.) |
| ACGGCTTCCTTACGTGGCACACGTAAGCCGTTGCTTGCTTCGGAGTCACCTAGTGCAG | 35100 fluorescence intensity (a.u.) |
| AATCCGAGTAGTCATTGTCGTTTCCATGCAGAATTATGGTCGGAGTCACCTAGTGCAG | 4030 fluorescence intensity (a.u.) |
| CTCCGCAGTCGTAGGCCCACGCGAACCATTCCGTGTGCAACGGAGTCACCTAGTGCAG | 52000 fluorescence intensity (a.u.) |
| GCCACCGCCGCGGGCGCGGCCCCGGCCCCGGCCCCGGCCGCGGAGTCACCTAGTGCAG | 3390 fluorescence intensity (a.u.) |
| CTGACGAGCAGAACATTAGCTATCCTATCCAGAATAGTTTCGGAGTCACCTAGTGCAG | 47400 fluorescence intensity (a.u.) |
| ATCATGTACATCTCATAGTCAACAATATTCATCACAATCTCGGAGTCACCTAGTGCAG | 3640 fluorescence intensity (a.u.) |
| GCCTTTCTCTCCACCGCGATTTCTATATATAAAACGCCCCCGGAGTCACCTAGTGCAG | 9620 fluorescence intensity (a.u.) |
| CACAGTCGACGACACCCTCCATCTCCGTCCCTCCCACTCCCGGAGTCACCTAGTGCAG | 7160 fluorescence intensity (a.u.) |
| CATTGCTTTGTTTGATCTTGTGTGCCAATAATTGATGAAACGGAGTCACCTAGTGCAG | 55900 fluorescence intensity (a.u.) |
| TCCCACATTAAATTTACTCATTAGTTGTTAGGAATCGACACGGAGTCACCTAGTGCAG | 20600 fluorescence intensity (a.u.) |
| TGAACAATGTTACAAATCACTTTATCGGATGAAGAAATGACGGAGTCACCTAGTGCAG | 46400 fluorescence intensity (a.u.) |
| CGCTTCTCTCCCTGAGCTCGGCCTCGTGTCACTGACGTCGCGGAGTCACCTAGTGCAG | 4390 fluorescence intensity (a.u.) |
| TAGAATTTCTCTTCATATAATGCTACGTCATTGCTATATACGGAGTCACCTAGTGCAG | 10300 fluorescence intensity (a.u.) |
| CCACACACTTATGAACACGAGTACAGCCGATGCCCTATAACGGAGTCACCTAGTGCAG | 3390 fluorescence intensity (a.u.) |
| TGTGAGCACGGATCGACGATGAAAACAGACGAAGAACATTCGGAGTCACCTAGTGCAG | 27400 fluorescence intensity (a.u.) |
| CCTTGCCGCCGGCCAATTTATTGACTCACCGAGAAGTTTGCGGAGTCACCTAGTGCAG | 5600 fluorescence intensity (a.u.) |
| TCTAAGACTGAACTTTCCTGTATACATATATTTTGAAAAGCGGAGTCACCTAGTGCAG | 24600 fluorescence intensity (a.u.) |
| GACATTTACATGTACTGATTGCTGATTGCCATTGATTCATCGGAGTCACCTAGTGCAG | 22800 fluorescence intensity (a.u.) |
| CCATCCACCATTCACTTTCCCACCTACCTCCACTATTTATCGGAGTCACCTAGTGCAG | 3430 fluorescence intensity (a.u.) |
| TGTGAATTGCATCAACCGAAAAGTAGATATTGGAGTATTTCGGAGTCACCTAGTGCAG | 65500 fluorescence intensity (a.u.) |

| Sequence | binding signal |
| --- | --- |
| AAACAAAATAGCATAATCACTCACCGCGTCACACAGCGGGCGGAGTCACCTAGTGCAG | 3720 fluorescence intensity (a.u.) |
| ACCTGCCCAACCCCAACCCCAACCCTCTCCTCTCCGCCCACGGAGTCACCTAGTGCAG | 3710 fluorescence intensity (a.u.) |
| AAAGCCTCGCCGCCATCTCTCTCCACCACCCAAAATTTCTCGGAGTCACCTAGTGCAG | 35600 fluorescence intensity (a.u.) |
| GGAATAAATTATTTATCATTGGACCTACATGTCATGGACACGGAGTCACCTAGTGCAG | 3950 fluorescence intensity (a.u.) |
| TCACTTCTCTCCTCCACATGTGCATACAACTGACTTATAACGGAGTCACCTAGTGCAG | 4660 fluorescence intensity (a.u.) |
| AGATTAAGGAGTCCTCCATCTATATAATCCAATCTATCTCCGGAGTCACCTAGTGCAG | 21400 fluorescence intensity (a.u.) |
| GCGGAAAGGGAAAGGCCCGACGAATGGGAGGAATCATATACGGAGTCACCTAGTGCAG | 40300 fluorescence intensity (a.u.) |
| AGATCATTAGTTAGCACATATCATCCACATCATCCTATTTCGGAGTCACCTAGTGCAG | 5980 fluorescence intensity (a.u.) |
| AAACCAAAACCAAACCGAAGCTTCCCCATCTCGCGTGAACCGGAGTCACCTAGTGCAG | 40800 fluorescence intensity (a.u.) |
| TTATTATGAAAATATATTTAATTATTGATTTGATGAAACTCGGAGTCACCTAGTGCAG | 21300 fluorescence intensity (a.u.) |
| TCGATTCATTCGTTCCTTGGGTCGTGTCAGCATGGCCCATCGGAGTCACCTAGTGCAG | 11100 fluorescence intensity (a.u.) |
| CGGAGAGGGAGAAGGAGAGGAGAGGGGCTGATAGGTGGGGCGGAGTCACCTAGTGCAG | 3520 fluorescence intensity (a.u.) |
| TTTTACATGATTGGATGACAAAGCCTATTTCGTTTTGTTGCGGAGTCACCTAGTGCAG | 5400 fluorescence intensity (a.u.) |
| TGTCGGTACTTTCATACGTCATCTATGTATGAGTCGGTTTCGGAGTCACCTAGTGCAG | 10600 fluorescence intensity (a.u.) |
| ATATGTGCTGGCCGCTGAGGTATACAGTATATGGGCCAACCGGAGTCACCTAGTGCAG | 3580 fluorescence intensity (a.u.) |
| AATCTCACCCATCCACGTGTCCCCAGATCTCATCCCCATCCGGAGTCACCTAGTGCAG | 18700 fluorescence intensity (a.u.) |
| CGAGCCGCCTCCGCCACCGCCGCCTCCTTCCGACCAGCCGCGGAGTCACCTAGTGCAG | 3530 fluorescence intensity (a.u.) |
| GATCGAGCGGCAGGCCAGCAGTAACCTGGCCGAGAAGTTGCGGAGTCACCTAGTGCAG | 64500 fluorescence intensity (a.u.) |
| TCTTTCTGCACTTTCTCTGAACGTGGATAAGACATAACCGCGGAGTCACCTAGTGCAG | 8130 fluorescence intensity (a.u.) |
| TCACGGCCGCCTCCGCCATCTGCACAACCTCGCCGCCGCCCGGAGTCACCTAGTGCAG | 65500 fluorescence intensity (a.u.) |
| TACGATGAGTCATTTATTGATTATTGTATTAATGTTCCTTCGGAGTCACCTAGTGCAG | 11500 fluorescence intensity (a.u.) |
| ACTATCAAGTTCGGATTAACCGAACCAATACAACCACTCACGGAGTCACCTAGTGCAG | 21900 fluorescence intensity (a.u.) |
